Potency and outcome data for 16 molecules are collected here from PubChem BioAssay (Tox21).

Assay [1] can be described thus: A CellTox Green Cytotoxicity Assay to monitor cytotoxicity in HEK293 cells - 8 hour (AID 1224884). Further: nearly all actives have a fitted effect of over 35% in size. Further: potency means the concentration at half of the fitted maximal effect. The gist of the method: (§1)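 Dead-cell fluorescence measured kinetically: asymmetric cyanine dye, HEK293, 600 cells/well, 5 h settle, 23 nL cpd/DMSO, 37 C, reads 0–40 h every 8 h.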
Assay [2] is described as follows: A CellTox Green Cytotoxicity Assay to monitor cytotoxicity in HEK293 cells - 16 hour (AID 1224888). Further: nearly all actives have a fitted effect of over 35% in size. The gist of the method:
as §1

The nature of assay [3]: qHTS RealTime-Glo MT Cell Viability Assay in HepG2 cells - 0 hour (AID 1224889). Further: nearly all actives have a fitted effect of over 50% in size. The method, boiled down: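 Compound treatment began 5 h after plating HepG2 cells (600/well) with NanoLuc luciferase and prosubstrate. Plates stayed at 37 C for 40 h; luminescence was captured at six time points, 0 h through 40 h.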
For orientation: Quantitative high-throughput screening tests each substance at several concentrations.

A short description of assay [4]: A CellTox Green Cytotoxicity Assay to monitor cytotoxicity in HepG2 cells - 8 hour (AID 1224890). Further: nearly all actives have a fitted effect of over 45% in size. The method, boiled down:
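First, HepG2 cells (600/well) mixed with reagent were plated; second, after 5 h at 37 C they received compounds via pintool; third, fluorescence was measured at 0 h through 40 h at 8 h intervals.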

Assay [5] is described as follows: qHTS assay to identify small molecule antagonists of the estrogen receptor alpha (ER-alpha) signaling pathway using the BG1 cell line in the presence of 0.1 nM 17-beta-estradiol - cell viability counter screen (AID 1259241). Further: nearly all actives have a fitted effect of over 40% in size. Further: potency means the concentration at half of the fitted maximal effect. The gist of the method:
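CellTiter-Fluor read (30 min, 37C) on ER-alpha/ERE-luc VM7Luc4E2 cells; 22 hr compound treatment; agonist 0.1 nM E2 final; same-well multiplex.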

Assay [6] in a line: qHTS assay to identify small molecule antagonists of the androgen receptor (AR) signaling pathway using the MDA cell line in the presence of 0.5 nM R1881 - cell viability counter screen (AID 1259242). Further: nearly all actives have a fitted effect of over 45% in size. Further: potency means the concentration at half of the fitted maximal effect. The gist of the method:
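qHTS format. MDA-kb2 (MMTV-luc, AR/GR responsive) + cpd + 0.5 nM R1881 final, 16 hr 37C/0% CO2 → CellTiter-Fluor 30 min → fluorescence intensity.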

Assay [7] in a line: qHTS assay to identify small molecule HDAC inhibitors (AID 1259364). Further: potency means the concentration at half of the fitted maximal effect.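 Further: wild-type HCT-116 cells with endogenous class I/II HDAC activity; nearly all actives have a fitted effect of over 45% in size.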 The gist of the method:
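Quantitative high-throughput format: overnight-seeded HCT-116 cells got compounds for 2 hr at 37C; HDAC-Glo I/II reagent added, 30 min RT, luminescence measured.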

The nature of assay [8]: qHTS assay to identify small molecule agonists of the sonic hedgehog signaling (Shh) pathway - cell viability counter screen (AID 1259366). Further: nearly all actives have a fitted effect of over 50% in size. Further: potency means the concentration at half of the fitted maximal effect. The method, boiled down: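 Fluorescence from CellTiter-Fluor reports live cells in this counter screen. NIH/3T3-derived Gli1-Luc reporter cells receive test compounds for 24hr at 37C; reagent goes in at 23hr.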
Assay [9] is described as follows: qHTS assay to identify small molecule antagonists of the sonic hedgehog signaling (Shh) pathway - cell viability counter screen (AID 1259367). Further: nearly all actives have a fitted effect of over 55% in size. Further: potency means the concentration at half of the fitted maximal effect. The method, boiled down:
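Fluorescence read-out (CellTiter-Fluor, 1 hr at 37C) taken after 23 hr compound treatment of 3T3 Gli1-Luc cells stimulated with conditioned medium. Cells were seeded at 2,000 per well and pre-incubated 4 hr.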

A short description of assay [10]: qHTS assay to identify small molecule agonists of the sonic hedgehog signaling (Shh) pathway (AID 1259368; calls by dose curve;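 further: NIH/3T3-derived 3T3Gli1-Luc cells carrying a stable Gli1-driven firefly luciferase reporter; series mostly up to about 92 µM; nearly all actives have a fitted effect of over 15% in size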). The gist of the method: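 Quantitative high-throughput format using a Gli1-driven firefly luciferase reporter line derived from NIH/3T3 cells. After a 24 hr compound treatment at 37 C and 5% CO2, luminescence reported Gli1 response element activity.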
Assay [11] deals with Estrogen receptor beta (Homo sapiens) (UniProt Q92731). The assay can be described thus: qHTS assay to identify small molecule agonists of the estrogen receptor beta (ER-beta) signaling pathway (AID 1259377; active means well fitted activation curve with a large enough effect in the signal ratio in the repeat runs, not every such curve was filed as active; the % refers to the signal ratio). The method, boiled down:
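Screening used GripTite ER-beta-UAS-bla cells held in 2% charcoal-stripped FBS medium. After overnight (16 hr) compound incubation at 37C, beta-lactamase activity was detected with a FRET substrate by fluorescence.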

Assay [12] shares this target. Nature of the assay: qHTS assay to identify small molecule antagonists of the estrogen receptor beta (ER-beta) signaling pathway (AID 1259378; active means well fitted inhibition curve with a large enough effect in the signal ratio in the repeat runs, not every such curve was filed as active; the % refers to the signal ratio). The method, boiled down: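 ER-beta-UAS-bla HEK293T cells in 2% charcoal-stripped FBS medium treated with compound plus 1nM final 17-beta-estradiol for 16 hr at 37C. Beta-lactamase reporter read by FRET substrate fluorescence after 2 hours at room temperature.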

Assay [13] can be described thus: qHTS RealTime-Glo MT Cell Viability Assay in HEK293 cells - 24 hour (AID 1224886). Further: nearly all actives have a fitted effect of over 50% in size. Further: potency means the concentration at half of the fitted maximal effect. The method, boiled down: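 Quantitative high-throughput screen of the Tox21 10K library in HEK293: cells and RealTime-Glo reagents plated together, compound added at 5 h, luminescence monitored through 40 h at 37 C.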
Assay [14] can be described thus: qHTS RealTime-Glo MT Cell Viability Assay in HEK293 cells - 8 hour (AID 1224887). Further: nearly all actives have a fitted effect of over 50% in size. Further: potency means the concentration at half of the fitted maximal effect. The gist of the method: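 600 HEK293 cells per well, dispensed already mixed with RealTime-Glo MT reagents. Compound dosing came 5 h later. The same wells were read for luminescence at 0, 8, 16, 24, 32 and 40 h of exposure at 37 C.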
The target in assay [15] is Androgen receptor (Homo sapiens) (UniProt P10275). The assay can be described thus: qHTS assay to identify small molecule antagonists of the androgen receptor (AR) signaling pathway using the MDA cell line in the presence of 0.5 nM R1881 (AID 1259243). Further: nearly all actives have a fitted effect of over 50% in size. Further: potency means the concentration at half of the fitted maximal effect. The method, boiled down:
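Antagonist mode quantitative HTS in MDA-kb2 MMTV-luciferase cells, agonist R1881 at 0.5 nM final, 16 hr exposure at 37C and 0% CO2, luminescent detection.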

Assay [16] concerns the target Estrogen receptor (Homo sapiens) (UniProt P03372). The assay can be described thus: qHTS assay to identify small molecule antagonists of the estrogen receptor alpha (ER-alpha) signaling pathway using the BG1 cell line in the presence of 0.1 nM 17-beta-estradiol (AID 1259244). Further: nearly all actives have a fitted effect of over 50% in size. Further: potency means the concentration at half of the fitted maximal effect. The gist of the method:
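Reporter is a stably transfected luciferase under four estrogen responsive elements in VM7Luc4E2 cells expressing native full-length ER-alpha; inhibition of 0.1 nM (final) 17beta-estradiol-driven signal over 22 h is read by luminescence.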

The nature of assay [17]: qHTS assay to identify small molecule HDAC inhibitors - cell viability counter screen (AID 1259365). The method, boiled down: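 To flag cytotoxic hits, 1,500 wild-type HCT-116 cells per well, plated the day before, receive test compounds for 2hr at 37 C before CellTiter-Glo reagent and a luminescence read.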
Assay [18] is described as follows: qHTS assay to identify small molecule antagonists of the sonic hedgehog signaling (Shh) pathway (AID 1259369; calls by dose curve; further: nearly all actives have a fitted effect of over 45% in size; further: potency means the concentration at half of the fitted maximal effect). The gist of the method: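 Stable Gli1-Luc reporter NIH/3T3 clone; quantitative HTS in stimulated mode with conditioned medium. Luminescence measured after 24hr compound treatment at 37 C.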

Unmarked numbers belong to inactive results. Records with an inconclusive call do not appear. The source made the active and inactive calls. Unless noted, the call rests on the fitted dose curve; in most records, active means well fitted curve in the direction sought with a large enough effect in the repeat runs; inconclusive means weak or mixed curves; inactive means no such curve, though single readings can be large; an effect the other way counts as inactive or inconclusive.

Sequence of Estrogen receptor beta (Homo sapiens) (Q92731 whole entry, looked up): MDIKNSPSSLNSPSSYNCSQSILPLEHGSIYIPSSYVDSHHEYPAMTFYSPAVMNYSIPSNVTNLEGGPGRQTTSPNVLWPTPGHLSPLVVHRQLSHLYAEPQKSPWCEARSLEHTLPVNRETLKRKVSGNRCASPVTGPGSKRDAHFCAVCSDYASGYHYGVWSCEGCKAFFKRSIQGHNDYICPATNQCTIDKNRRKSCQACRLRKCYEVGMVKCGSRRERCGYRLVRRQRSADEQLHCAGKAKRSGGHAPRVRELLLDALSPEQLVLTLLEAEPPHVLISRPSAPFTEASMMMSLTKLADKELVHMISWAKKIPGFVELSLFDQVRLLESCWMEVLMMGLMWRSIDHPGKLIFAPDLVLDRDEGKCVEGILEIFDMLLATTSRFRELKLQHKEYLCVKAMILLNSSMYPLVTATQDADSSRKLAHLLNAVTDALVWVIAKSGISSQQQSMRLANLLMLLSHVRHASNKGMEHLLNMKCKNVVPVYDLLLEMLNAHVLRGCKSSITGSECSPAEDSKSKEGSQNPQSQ
Sequence of Estrogen receptor (Homo sapiens) (P03372 whole entry, looked up): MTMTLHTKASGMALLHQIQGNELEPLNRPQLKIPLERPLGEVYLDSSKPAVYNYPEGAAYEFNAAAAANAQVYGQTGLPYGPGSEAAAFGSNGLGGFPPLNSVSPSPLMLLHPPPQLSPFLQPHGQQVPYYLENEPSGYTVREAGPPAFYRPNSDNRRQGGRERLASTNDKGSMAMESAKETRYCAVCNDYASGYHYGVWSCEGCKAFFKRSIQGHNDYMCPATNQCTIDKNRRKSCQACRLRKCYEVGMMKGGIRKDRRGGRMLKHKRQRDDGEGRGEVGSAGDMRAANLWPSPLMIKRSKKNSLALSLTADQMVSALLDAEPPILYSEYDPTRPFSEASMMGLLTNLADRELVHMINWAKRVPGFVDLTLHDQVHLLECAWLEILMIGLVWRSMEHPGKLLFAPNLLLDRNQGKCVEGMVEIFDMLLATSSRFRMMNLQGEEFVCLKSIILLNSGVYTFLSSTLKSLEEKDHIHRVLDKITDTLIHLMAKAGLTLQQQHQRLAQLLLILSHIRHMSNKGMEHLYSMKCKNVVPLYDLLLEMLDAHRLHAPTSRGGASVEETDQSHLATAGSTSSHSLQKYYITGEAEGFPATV
Sequence of Androgen receptor (Homo sapiens) (P10275 whole entry, looked up): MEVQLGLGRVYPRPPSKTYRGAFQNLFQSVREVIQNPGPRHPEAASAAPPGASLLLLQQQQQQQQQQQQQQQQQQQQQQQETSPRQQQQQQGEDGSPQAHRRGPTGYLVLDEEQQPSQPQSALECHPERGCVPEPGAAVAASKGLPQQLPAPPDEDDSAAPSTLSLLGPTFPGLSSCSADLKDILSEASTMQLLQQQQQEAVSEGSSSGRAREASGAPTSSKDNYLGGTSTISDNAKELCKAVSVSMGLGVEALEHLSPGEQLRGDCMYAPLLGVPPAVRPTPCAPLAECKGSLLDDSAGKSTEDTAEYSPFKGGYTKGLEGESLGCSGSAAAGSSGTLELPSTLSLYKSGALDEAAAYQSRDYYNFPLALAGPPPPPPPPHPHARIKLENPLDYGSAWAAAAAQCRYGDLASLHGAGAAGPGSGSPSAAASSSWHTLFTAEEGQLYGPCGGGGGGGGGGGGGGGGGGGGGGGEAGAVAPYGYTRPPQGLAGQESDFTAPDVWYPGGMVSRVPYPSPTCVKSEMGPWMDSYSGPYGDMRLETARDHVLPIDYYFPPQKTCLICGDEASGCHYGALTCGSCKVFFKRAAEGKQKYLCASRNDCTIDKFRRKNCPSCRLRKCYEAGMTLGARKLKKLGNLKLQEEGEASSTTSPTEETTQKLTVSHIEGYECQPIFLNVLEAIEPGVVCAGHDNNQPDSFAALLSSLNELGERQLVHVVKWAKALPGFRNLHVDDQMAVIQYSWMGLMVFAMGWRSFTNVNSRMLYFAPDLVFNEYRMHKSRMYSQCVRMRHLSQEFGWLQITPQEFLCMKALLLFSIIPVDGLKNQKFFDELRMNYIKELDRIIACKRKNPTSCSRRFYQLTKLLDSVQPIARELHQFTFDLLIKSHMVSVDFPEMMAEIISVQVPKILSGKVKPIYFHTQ

Consider `COc1ccc(OC)c(N=Nc2c(O)ccc3ccccc23)c1`, for which the Potency result in assay [1], in assay [2], in assay [3], in assay [4], in [10] and in assay [12] was “inactive” throughout. Besides, the Potency in [5] is 9.69 µM (active); in assay [6], 24.3 µM (active); in [7] it was 27.3 µM (active); in assay [8], 13.7 µM (active); in assay [9], 13.7 µM (active). Besides, the call in assay [11] was inactive.
With `CC(=O)Nc1ccc(N=Nc2cc(C)ccc2O)cc1`, the Potency result in [1], in assay [13], in [14], in [2], in assay [3] and in assay [4] was “inactive” in each case. Also, the Potency result in [5], in assay [15], in assay [16], in [17] and in assay [8] was “inactive” each time. The Potency was 2.73 µM (active) in assay [7] and 15.4 µM (active) in assay [18]. Moreover, the outcome in assay [11] was inactive.
With `CCOC(=O)[C@H](C)O`, the Potency entry in assay [1], in assay [13], in assay [14], in assay [2], in [3] and in assay [4] was “inactive” in each case. In addition, the Potency entry in assay [5], in assay [6], in assay [16], in assay [7], in [17] and in assay [9] was “inactive” in each case. Moreover, the Potency result in assay [10] and in assay [12] was “inactive” in each case. Further, the molecule was called inactive in assay [11].
With `Cc1cc(Br)ccc1NC(=O)CCl`, the Potency entry in assay [1], in assay [2], in assay [3], in assay [4], in assay [16] and in [7] was “inactive” each time. The Potency result in [17] and in assay [10] was “inactive” each time. Besides, the Potency in [14] is 24.5 µM (active); in [5] it was 61.1 µM (active); in [6] it was 48.6 µM (active); in assay [8], 9.69 µM (active); in assay [9] it was 19.3 µM (active); in assay [18], 4.33 µM (active).
Consider `O=C(CCN1CCC(c2ccccc2)C1)c1ccc2c(c1)OCCO2` (stereo not drawn), for which the Potency result in [1], in [14], in assay [2], in assay [3], in assay [4] and in assay [5] was “inactive” in each case. The Potency entry in assay [16], in assay [7], in [17], in assay [10] and in assay [12] was “inactive” throughout. Besides, the Potency in assay [8] is 33.5 µM (active); in assay [18], 18.8 µM (active). Also, in assay [11], the molecule was classed as inactive.
As for `C=CCc1cc(S(=O)(=O)c2ccc(O)c(CC=C)c2)ccc1O`, the Potency result in assay [1], in assay [2], in assay [4], in assay [5], in assay [6] and in assay [15] was “inactive” throughout. Further, the Potency entry in assay [7], in assay [17], in assay [10] and in [18] was “inactive” throughout. For the same molecule, the Potency was 24.5 µM (active) in [14], 61.1 µM (active) in [16] and 24.3 µM (active) in assay [9].
For `O=C1OC(O)C(C(Cl)Cl)=C1Cl` (stereo not drawn), the Potency result in assay [1], in [14], in [2], in [3], in [4] and in assay [5] was “inactive” each time. The Potency entry in [6], in assay [16], in assay [7] and in assay [17] was “inactive” throughout. Also, the figures for the Potency in assay [8], in assay [9] and in assay [18] were 44.6 µM (active), 25.1 µM (active) and 5 µM (active), respectively. In [11], the result was inactive.
With `CCCCC/C=C\C=C\C(=O)OCC`, the Potency result in [1], in assay [2], in assay [3], in [4], in [5] and in assay [6] was “inactive” each time. Further, the Potency entry in assay [16], in [7], in [10] and in assay [12] was “inactive” in each case.
As for `Cc1c(Cl)c(=O)oc2cc(O)ccc12`, the Potency result in assay [1], in [2], in assay [3], in [4], in assay [7] and in assay [17] was “inactive” in each case. Also, the Potency entry in assay [10] is “inactive”. The Potency in assay [14] was 43.6 µM (active); in [18], 34.4 µM (active).
`CCn1c2ccccc2c2ccccc21`: the Potency result in [1], in assay [13], in assay [2], in [3], in assay [4] and in [5] was “inactive” throughout. Besides, the Potency result in assay [6], in assay [16], in [7], in assay [8], in assay [9] and in assay [10] was “inactive” each time. Moreover, the Potency result in assay [18] was “inactive”.
Consider `CN1CCN(CCCN2c3ccccc3Sc3ccc(Cl)cc32)CC1`, for which the Potency result in assay [1], in assay [2], in assay [5], in assay [6], in assay [16] and in assay [7] was “inactive” each time. Also, the Potency result in [17] and in [10] was “inactive” in each case. The figures for the Potency in assay [8] and in [18] were 10.6 µM (active) and 16.8 µM (active), respectively.
As for `COCCC(=O)OC`, the Potency entry in assay [1], in assay [13], in assay [14], in assay [2], in [3] and in assay [4] was “inactive” throughout. Also, the Potency result in [5], in assay [6], in [15], in [7] and in assay [10] was “inactive” each time.
For the molecule `CCCCCCCCCCCCCCCCCCNC(=O)OC1CCN(C(=O)OC[C@H](COC(=O)N(Cc2cccc[n+]2CC)C(=O)c2ccccc2OC)OC)CC1`, the Potency in assay [1] is 26.8 µM (active); in [13], 10.7 µM (active); in assay [14] it was 21.3 µM (active); in [15], 23.7 µM (active); in assay [16], 29.8 µM (active); in [18], 26.6 µM (active). The Potency entry in assay [3], in assay [5], in assay [7], in assay [17], in [8] and in [9] was “inactive” each time. Also, the Potency result in assay [10] was “inactive”.
As for `CCC1(C)C(=O)N(Cl)C(=O)N1Cl` (stereo not drawn), the Potency entry in [1], in [14], in assay [2], in assay [3], in assay [4] and in assay [5] was “inactive” in each case. Further, the Potency entry in [6], in assay [15], in assay [16], in assay [7], in assay [17] and in [9] was “inactive” each time. The Potency result in [10], in [18] and in assay [12] was “inactive” each time.
With `CCOc1nc(F)cc2nc(S(=O)(=O)Nc3c(Cl)cccc3C(=O)OC)nn12`, the Potency entry in assay [1], in assay [2], in assay [3], in assay [4], in [5] and in assay [6] was “inactive” in each case. In addition, the Potency result in assay [15], in [16], in assay [7], in [17], in [8] and in assay [9] was “inactive” throughout. The Potency entry in assay [10] and in assay [18] was “inactive” throughout.
On to `Oc1cccc2c(O)cccc12`, for which the Potency result in assay [1], in assay [14], in assay [2], in [3], in [4] and in assay [6] was “inactive” throughout. Further, the Potency result in assay [7] and in assay [10] was “inactive” each time. The Potency in assay [5] is 68.6 µM (active); in assay [16] it was 54.5 µM (active); in assay [9], 30.6 µM (active); in assay [18] it was 10.9 µM (active).
